# High-throughput results from PubChem BioAssay.
# Calpain2 inh – calpain II (pig) inhibition. purified calpain II, fluorogenic peptide substrate, 30 min. inhibition, % at 16 µM. 0.37% of 220,000 active;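 active means inhibition above about 50%, limit read from the data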
# WT yeast gro inh – growth inhibition of WT yeast, mitochondrial fusion screen | mitochondrial fusion phenotypic screen, WT strain | inhibition, % at 10 µM | 2.1% of 190,000 active; in the data active means inhibition above about 58%; tested in S. cerevisiae
# Lmaj promast – Leishmania major promastigote growth inhibition; inhibition, % at 10 µM; Leishmania major promastigotes, resazurin fluorescence viability; 9% of 200,000 active; AID 1063; in the data active means inhibition above about 50%;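 further: promastigotes grown with compound for 44 hours at 28 °C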
# ROMK primary – modulators of human ROMK potassium channel; AID 1918; P48048; 2% of 130,000 active; B-score at 10 µM; Tet-inducible ROMK, thallium flux fluorescence; actives lie on both sides;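 active means signal ratio slope over the read window, or its plate-corrected B-score, at least 3 SD from the plate mean, either direction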;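 further: B-score of the F/F0 ratio slope over 7 to 12 s after thallium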
# KCC2 mod – KCC2 (human) Cl- transport modulation. Q9H2X9. KCC2 cells, thallium flux FluoZin-2 fluorescence. B-score of Tl+ flux slope (higher = more flux/activation; lower = inhibition) at 10 µM. 2.2% of 190,000 active. AID 1456;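 active means thallium flux slope and its plate-corrected score both differing from the plate sample mean at a set confidence after two filtering rounds, in either direction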;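 further: slope of fluorescence scaled to starting intensity during 10 to 20 s after thallium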
# Target sequence (Q9H2X9 whole entry, looked up): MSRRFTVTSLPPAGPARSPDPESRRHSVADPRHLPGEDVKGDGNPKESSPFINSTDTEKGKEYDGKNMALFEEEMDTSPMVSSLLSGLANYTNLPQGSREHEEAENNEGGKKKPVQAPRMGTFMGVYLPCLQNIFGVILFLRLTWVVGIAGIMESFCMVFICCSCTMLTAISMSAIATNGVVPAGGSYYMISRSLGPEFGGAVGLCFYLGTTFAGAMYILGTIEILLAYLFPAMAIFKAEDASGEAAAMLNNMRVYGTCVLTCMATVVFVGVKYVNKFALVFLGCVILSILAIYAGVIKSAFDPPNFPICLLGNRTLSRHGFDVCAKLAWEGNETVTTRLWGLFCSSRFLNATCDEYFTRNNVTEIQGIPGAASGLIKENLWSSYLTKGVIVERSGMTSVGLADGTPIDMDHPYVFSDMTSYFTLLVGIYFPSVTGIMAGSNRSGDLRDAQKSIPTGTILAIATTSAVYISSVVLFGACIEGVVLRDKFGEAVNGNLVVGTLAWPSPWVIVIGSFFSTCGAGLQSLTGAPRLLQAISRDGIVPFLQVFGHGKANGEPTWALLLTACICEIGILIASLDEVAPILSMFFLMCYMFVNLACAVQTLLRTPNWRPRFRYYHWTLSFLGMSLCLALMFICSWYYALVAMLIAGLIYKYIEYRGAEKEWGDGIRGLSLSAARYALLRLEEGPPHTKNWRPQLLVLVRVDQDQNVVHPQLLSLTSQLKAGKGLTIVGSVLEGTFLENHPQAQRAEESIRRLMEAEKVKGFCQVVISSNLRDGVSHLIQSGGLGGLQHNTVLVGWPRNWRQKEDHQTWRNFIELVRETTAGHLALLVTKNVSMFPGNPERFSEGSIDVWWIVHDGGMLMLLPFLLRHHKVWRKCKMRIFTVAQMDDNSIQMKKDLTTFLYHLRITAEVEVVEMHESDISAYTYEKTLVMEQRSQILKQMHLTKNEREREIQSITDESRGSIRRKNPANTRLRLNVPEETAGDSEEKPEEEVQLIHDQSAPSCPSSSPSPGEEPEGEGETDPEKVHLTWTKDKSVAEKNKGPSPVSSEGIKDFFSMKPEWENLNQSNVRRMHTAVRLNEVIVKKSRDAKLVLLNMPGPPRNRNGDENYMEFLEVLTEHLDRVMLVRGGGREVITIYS
# An asterisk follows results filed as active; i = inactive; x = not tested or not shown. In the library only some 12% were active in any assay of this set; here they are far more common.
SMILES,Calpain2 inh,WT yeast gro inh,Lmaj promast,ROMK primary,KCC2 mod
CCOC(=O)c1c(-c2ccc(C)cc2)csc1NC(=O)C1CCCO1 (stereo not drawn),16.1,58.1*,6.7,-0.879,-1.34
CCCCC(=O)c1c(O)c2ccccc2oc1=O,16.8,-12.4,-0.8,x,-0.126
CSCCC(NC(=O)C1CCC(C)CC1)C(=O)O (stereo not drawn),-6.9,36.9,47.3,x,x
Cc1noc(C)c1S(=O)(=O)N1CCCC(C(=O)NCCc2ccc(Cl)cc2)C1 (stereo not drawn),-35.5,13.8,99.7*,x,-0.353
CCN(CC)CCOC(=O)C(c1ccccc1)c1ccccc1,10.1,12.6,-3.6,x,0.46
CC(C)(C)c1ccc(/C=C(\C#N)C(=O)NCCN2CCOCC2)cc1,-28.1,-4.2,25.5,0.0832,-0.53
Cc1cccc2cc(CN(Cc3cccs3)C3(c4nnnn4C4CCCC4)CCCC3)c(=O)[nH]c12,-26.1,19.1,72.9*,x,-0.00317
Cc1ccc(/C=C(\NC(=O)c2ccccc2)C(=O)NCC2CCCO2)o1 (stereo not drawn),-9.6,-8.0,10.3,-0.512,-0.542
CCC(=O)NC(c1cccs1)c1cc(Cl)c2cccnc2c1O (stereo not drawn),29.3,-4.9,98.2*,0.0296,0.349
N=C1/C(=C/c2cccs2)C(=O)N=C2SN=C(SCc3ccccc3)N12,-38.5,23.8,-10.3,x,32*
Cc1ccc(-n2nnnc2SCc2nc3sc(C)c(C)c3c(=O)[nH]2)cc1,10.0,-8.0,58.3*,0.0936,1.53
Cc1nn(-c2ccccc2)c(/N=C/c2ccccc2O)c1-c1ccccc1,10.4,9.7,-8.9,-0.293,0.0902
Cn1c(=O)c2nc(Cl)n(Cc3ccc(Cl)cc3Cl)c2n(C)c1=O,x,x,0.7,x,-0.793
CC(=O)c1nc2ccccc2n1S(=O)(=O)c1ccc(Cl)cc1,-30.6,-3.2,-3.5,0.544,-0.294
CCCC(=O)NC(c1ccc(OC)c(OC)c1)c1cc(Cl)c2cccnc2c1O (stereo not drawn),-12.4,-1.5,98.6*,0.387,0.75
Cn1cc(Br)c(C(=O)NC(=S)Nc2ccc(S(N)(=O)=O)cc2)n1,21.6,17.7,-1.4,-0.195,1.27
COC(=O)c1ccc(-n2c(C)cc(C(=O)COC(=O)CNS(=O)(=O)c3ccc(C)cc3)c2C)cc1,36.3,22.4,-7.8,0.324,-1.79
Fc1ccc(NC(=S)NC2CCN(Cc3ccccc3)CC2)cc1,4.3,4.6,89.4*,-0.62,-0.834
C#C[C@]1(O)CC[C@H]2[C@@H]3CCc4cc(OC5CCCC5)ccc4[C@H]3CC[C@@]21C,-62.1,95.5*,x,x,1.06
CCN(CC)CCNC(=O)c1cn(-c2ccccc2)nc1-c1cccs1,-49.1,x,22.0,-2.31,0.0808
CC1(C)Cc2c(C#N)c(N3CCN(C(=O)c4ccccc4)CC3)nc(Cc3ccccc3)c2CO1,18.2,33.5,71.2*,0.498,0.232
O=C(CN(c1ccccc1)S(=O)(=O)c1ccccc1)N1CCN(Cc2ccc3c(c2)OCO3)CC1,10.1,23.0,72.0*,-0.533,0.371
CCCCC(CC)C(=O)Nc1ccc(Nc2ccccc2)cc1 (stereo not drawn),8.0,32.6,99.2*,1.49,-1.86
CCOC(=O)c1c(NC(=O)C(C)N2CCN(C(=O)c3ccco3)CC2)sc2c1CCCC2 (stereo not drawn),32.2,69.6*,39.6,0.456,-0.81
CSC1=NSC2=NC(=O)/C(=C\c3cccs3)C(=N)N12,29.1,22.7,0.1,-0.753,-0.156
SMILES,Calpain2 inh,WT yeast gro inh,Lmaj promast,ROMK primary,KCC2 mod
Cc1c(NC(=O)C(C)N2C(=O)NC3(CCC(C)CC3)C2=O)c(=O)n(-c2ccccc2)n1C (stereo not drawn),17.4,-13.2,0.8,x,0.364
CC(C)c1ccc(NC(=O)NC2CC3CCC(C2)N3Cc2cccs2)cc1 (stereo not drawn),-29.0,3.0,73.0*,0.177,-0.0511
CCOC(=O)/C(=N\Nc1ccccc1Cl)N1CCN(c2ccccc2OC)CC1,-2.5,25.9,-0.3,0.227,-0.0733
CC(C)CCn1c(N)c(S(=O)(=O)c2cccs2)c2nc3ccccc3nc21,i,-4.3,69.7*,x,0.318
O=C(NCCCO)c1cc([N+](=O)[O-])cc2c1C=Cc1ccccc1O2,5.4,1.2,96.5*,0.427,0.415
Cc1ccc(C(=O)N2CCSCC2)cc1,-10.8,0.1,-4.0,0.518,0.84
COc1ccc(CC(=O)NC(=S)Nc2ccc(S(N)(=O)=O)cc2)cc1,-11.9,2.1,-6.9,0.00213,2.44
CC(=O)c1cccc(NC(=O)C2C(c3ccccc3)C2(Cl)Cl)c1 (stereo not drawn),11.8,36.2,33.3,x,-1.27
CC1CC(C)CN(C(=O)c2ccc(N3CC4CC(C3)c3cccc(=O)n3C4)c([N+](=O)[O-])c2)C1 (stereo not drawn),3.8,-23.7,56.3*,-0.415,-0.351
Cc1cc(N)n2ncc(-c3ccc(Cl)cc3)c2n1,-39.6,21.8,55.2*,x,-0.85
O=C(COc1ccccc1-c1ccccc1)NCCN1C(=O)S/C(=C\c2cccnc2)C1=O,-34.4,-13.5,37.1,x,-3.09
CCOC(=O)c1c(-c2ccc(F)cc2)csc1NC(=O)C1CCCO1 (stereo not drawn),5.2,39.6,5.1,-0.182,-0.672
CCOC(=O)c1[nH]c2ccc(OC)cc2c1NC(=S)N1CCN(c2ccccc2)CC1,-6.8,1.1,77.1*,x,-1
Cc1cccc(CSCC(=O)NCc2ccc(S(N)(=O)=O)cc2)c1,10.1,-8.4,-0.2,-0.304,0.0426
Cc1ccccc1NC(=S)NC(C)CCc1ccccc1 (stereo not drawn),19.8,67.8*,61.6*,x,-2.23
CC(C)Cn1c(O)c(/C=C2\C=NN=C2c2ccccc2)sc1=S,2.4,62.6*,12.7,x,0.128
Cc1cccc(NC(=O)CN2C(=S)NC(C)(C)CC2C)c1 (stereo not drawn),1.4,2.3,54.3*,-0.935,1.48
COc1ccc(NC(=O)C2C(c3ccccc3)C2(Cl)Cl)cc1 (stereo not drawn),11.2,x,x,x,-1.79
Cc1ccc(C2=NN(C(=S)Nc3ccccc3)C(c3ccco3)C2)cc1 (stereo not drawn),3.9,17.0,56.0*,0.802,0.0808
N#Cc1cc2c(nc1SCC(=O)Nc1sc3c(c1C#N)CCC3)CCCC2,-32.6,2.8,55.4*,x,0.25
CCOC(=O)N1CCN(C(=O)/C=C/c2c(C)nn(-c3ccc(F)cc3)c2Cl)CC1,-12.5,6.8,12.7,x,-2.69
O=C(CN1CCN(S(=O)(=O)c2ccc(Br)cc2)CC1)N/N=C/c1ccncc1,10.1,x,x,x,-0.632
N/C(Cc1ccc([N+](=O)[O-])cc1)=N\OC(=O)c1ccc2ccccc2c1,-13.4,81.0*,17.4,x,0.744
O=C(COc1ccc(Cl)cc1Cl)NCCC1=CCCCC1,-0.9,65.8*,-3.8,x,x
Oc1c(CN2CCc3ccccc3C2)cc(Cl)c2cccnc12,34.8,45.0,100.4*,x,2.32
CC(/C=N/n1c(C2CCCCC2)n[nH]c1=S)=C\c1ccccc1,25.2,89.1*,-5.9,x,0.277
C=CCn1c(=O)/c(=C/c2cc(OC)c(OC)c(OC)c2)s/c1=C(/C#N)c1nc2ccccc2n1C,-53.4,9.8,39.3,x,-2.14
Cc1ccc(C(C(=O)NC2CCCC2)N(Cc2ccc3c(c2)OCO3)C(=O)c2snc(C(N)=O)c2N)cc1 (stereo not drawn),-19.9,x,x,x,x
Cc1ccc(NC(=O)NCCCl)cc1S(=O)(=O)N1CCOCC1,-15.4,x,x,x,-0.209
Cn1nc(-c2ccccc2)c(C(=O)NCC(=O)O)c1Cl,18.1,-19.6,-2.0,0.448,0.678
